Source: the supplement of paper PMC10338343
± gives the standard deviation.

Test system: MILI (PIWIL2) piRISC loaded with L1MC piRNA (26 nt)
Assay: pre-steady-state target cleavage rate (min^-1); guide: L1MC piRNA 5'p-UAACUAAAUACUAUGCAAGCUGUAGG; MIWI and MILI are mouse PIWI proteins and EfPiwi is from a freshwater sponge; tags in brackets are library labels; higher = faster piRNA-guided slicing of the target
Conditions: auxiliary factor: 500 nM mouse GTSF1
Summary of the method: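 The pre-steady-state cleavage rate came from a burst-and-steady-state fit to pooled data from three Cleave-'n-Seq trials, in which uncleaved targets were sequenced and normalised to depth and to weakly complementary targets. Each reaction held 0.1 nM transcribed, DNA-blocked target RNA library and 1 nM active affinity-purified piRISC carrying one synthetic guide, with or without 500 nM GTSF1 partner protein, in HEPES–potassium acetate buffer at 33 °C for 0–8 or 0–960 min. k3 was capped at 0.0001 min^-1.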

Row | Sequence | pre-steady-state target cleavage rate
1 | UCCUGGAUGUGCUUGCAUAGUAAUAAGUUA | 0.0448 ± 0.016
2 | UCCUGGAUGAGCUUGCAUAGUCAUUUAGUUA | 0.00477 ± 0.0039
3 | UCCUGGAUGAGCUACGAUAGUAUUUAGUUA | 0.00662 ± 0.0035
4 | UCCUGCUACACGAUGCAUAGUAUUUAGAAA | 0.183 ± 0.042
5 | UCCUGGAUGACGAUGCAUAGUAUUUAGAAA | 0.139 ± 0.035
6 | UCCUGGAUGUCGAUGCAUAGUAUUUCGUUA | 0.0116 ± 0.0056
7 | UCCUGCUACAGCUUGCAUAGUAUAAAGAAA | 0.0621 ± 0.021
8 | UCCUGGAACAGCUUGCAAAGUAUUUACAAA | 0.0328 ± 0.01
9 | UCCUGGAUGUGCUUGCAUAGUAAUUAGAUA | 0.00915 ± 0.0044
10 | UCCUGGUACAGCUUGCAAUGUAUUUAGUAA | 0.0576 ± 0.013
11 | UCCUGGAUGUCCAUGCAUAGUAUUUUGUUA | 0.00776 ± 0.0045
12 | UCCUGGAUGAGCUUGCAUAGUAUAAAGUAA | 0.0682 ± 0.02
13 | UCCUCCUACAGGUUGCAUAGUAUUUACUUA | 0.0691 ± 0.015
14 | UCCUGGAUCAGCUUGCAUAGUAAAUUCAAA | 0.0136 ± 0.0055
15 | UCCUGGAUGUCGAACCAUAGUAUUUAGCUUA | < 0.0001
16 | UCCUGGAUCAGCUUGCAUAGUAUAUACAAA | 0.0964 ± 0.023
17 | UCCUGCUACUCGUUGCAUAGUAUUUACAAA | 0.0703 ± 0.016
18 | UCCUCCUACACGUUGCAUAGUAUUUUCAAA | 0.0568 ± 0.017

Row | Sequence | pre-steady-state target cleavage rate
19 | UCCUGGAUGUCGUUGCAUAGCAUUUAGUUA | 0.0206 ± 0.007
20 | UCCUGGUACACCUUGGAUAGUAUUUAGUUA | 0.223 ± 0.069
21 | UCCUGGAUGUCCUAGCUUAGUAUUUAGUUA | 0.0102 ± 0.0041
22 | UCCUGGAUGUGCUUGCAUACUAUUUUGUUA | 0.00854 ± 0.0058
23 | UCCUGGAUGUGCUUGGAUUGUAUUUAGUUA | 0.00469 ± 0.0044
24 | UCCUGCUACAGGAUGCAUAGUAUUUACAAA | 0.0053 ± 0.0037
25 | UCCUGCUACAGCUACGAUAGUAUUUAGUAA | 0.185 ± 0.035
26 | UCCUGGAUCAGCUUGCAUAGAUUUUAGUAA | 0.0227 ± 0.0073
27 | UCCUGGAUGUCGUUGCAUAGAAUUUAGUUA | 0.00458 ± 0.0035
28 | UCCUGGAUGAGCUUGCAUAGAAUUAAGUUA | 0.00512 ± 0.0037
29 | UCCUGGAACAGCUUGCAUAGUAUUUAUUA | 0.046 ± 0.014
30 | UCCUGGAUCAGCUUGCAUAGUAAAAAGUAA | 0.108 ± 0.021
31 | UCCUGGUACAGCUUGCAAAGUAUUUUGUUA | 0.0563 ± 0.014
32 | UCCUGGAUCACCUUGCAUAGUAUUUACUUA | 0.0587 ± 0.017
33 | UCCUGGAUGUGCUUGCAUAGUAUUUCAGUUA | 0.0278 ± 0.01
34 | UCCUGCUACAGCUUGCAUAGUUAUUACAAA | 0.00534 ± 0.0038
35 | UCCUGGAUGUGCUUGCAUAUAUUUAGUUA | 0.00444 ± 0.0037
36 | UCCUCCUACAGCUUGCAUAGUUAUUACAAA | 0.0124 ± 0.0054
